G9a block – qHTS Assay for Inhibitors of Histone Lysine Methyltransferase G9a; Histone-lysine N-methyltransferase EHMT2 (Homo sapiens), Q96KQ7; G9a H3K9 monomethylation, AlphaScreen, 2 h; Potency, µM (titrated, usually from 102 µM), hits mostly inhibitors; 350,000 tested, 8.8% active; also: nearly all actives have a fitted effect of over 75% in size
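Chemiluminescent proximity detection of H3K9 monomethylation, read after 10 min bead incubation in the dark. Reaction: 20 nM G9a, 500 nM biotin-H3K9 peptide, 20 uM SAM cofactor, 2 h, room temperature, following 15 min enzyme-compound preincubation.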
HP1b binding inh – HTS for Inhibitors of HP1-beta Chromodomain Interactions with Methylated Histone Tails; Chromobox protein homolog 1 (Homo sapiens), P83916; AlphaScreen HP1-beta / biotin-H3K9me3 peptide binding; Potency, µM (top dose mostly 114 µM), actives largely listed as inhibitors; 390,000 tested, 0.56% active; AID 540317, 2011; also: nearly all actives have a fitted effect of over 70% in size
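AlphaScreen: HP1-beta (50 nM) preformed 30 min with biotin-H3(1-18)K9me3 peptide (50 nM) in PBS pH 7.4, 0.01% Tween-20. Compound added for 30 min at RT, then streptavidin donor/nickel chelate acceptor beads (10 ug/mL) for 30 min.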
Sfp PPTase inh – qHTS Assay for Inhibitors of Bacillus subtilis Sfp phosphopantetheinyl transferase (PPTase); Potency, µM, most hits filed as inhibitors; 4'-phosphopantetheinyl transferase ffp (Bacillus subtilis), Q9F4F7; Biochemical Sfp PPTase activity, qHTS; 310,000 tested, 3.5% active; AID 1490, 2009;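 also: the enzyme is Sfp with the accession as filed and its product quenches rhodamine fluorescence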
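After 15 min at room temperature with compound, 15 nM Sfp received 5 uM rhodamine-CoA plus 12.5 uM BHQ-2-ybbR (50 mM Hepes pH 7.6, 10 mM MgCl2). Rate came from the fluorescence difference over 30 min, ex 525/em 598 nm.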
BAZ2B inh – qHTS Assay for Inhibitors of BAZ2B. Bromodomain adjacent to zinc finger domain protein 2B (Homo sapiens), Q9UIF8. AlphaScreen BAZ2B-H3K14Ac peptide displacement. Potency, µM (series often up to 114 µM), most hits filed as inhibitors. 360,000 tested, 4.4% active; also: nearly all actives have a fitted effect of over 60% in size
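BAZ2B 50 nM plus b-H3(5-23)K14Ac 50 nM, PBS pH 7.4/0.01% Tween-20, 30 min RT; compound added (max 110 uM), 30 min RT; streptavidin donor/Ni-chelate acceptor beads 10 ug/mL final, 20 min dark; AlphaScreen read.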
JMJD2A Tudor inh – qHTS Assay for Inhibitors of JMJD2A-Tudor Domain | Potency, µM (highest dose often 114 µM), hits mostly inhibitors | Lysine-specific demethylase 4A (Homo sapiens), O75164 | AlphaScreen JMJD2A-Tudor / H3K4me3 peptide binding | 390,000 tested, 4.4% active | AID 504339, 2011; also: nearly all actives have a fitted effect of over 50% in size
Target sequence (O75164 whole entry, looked up, the tested form may be a part): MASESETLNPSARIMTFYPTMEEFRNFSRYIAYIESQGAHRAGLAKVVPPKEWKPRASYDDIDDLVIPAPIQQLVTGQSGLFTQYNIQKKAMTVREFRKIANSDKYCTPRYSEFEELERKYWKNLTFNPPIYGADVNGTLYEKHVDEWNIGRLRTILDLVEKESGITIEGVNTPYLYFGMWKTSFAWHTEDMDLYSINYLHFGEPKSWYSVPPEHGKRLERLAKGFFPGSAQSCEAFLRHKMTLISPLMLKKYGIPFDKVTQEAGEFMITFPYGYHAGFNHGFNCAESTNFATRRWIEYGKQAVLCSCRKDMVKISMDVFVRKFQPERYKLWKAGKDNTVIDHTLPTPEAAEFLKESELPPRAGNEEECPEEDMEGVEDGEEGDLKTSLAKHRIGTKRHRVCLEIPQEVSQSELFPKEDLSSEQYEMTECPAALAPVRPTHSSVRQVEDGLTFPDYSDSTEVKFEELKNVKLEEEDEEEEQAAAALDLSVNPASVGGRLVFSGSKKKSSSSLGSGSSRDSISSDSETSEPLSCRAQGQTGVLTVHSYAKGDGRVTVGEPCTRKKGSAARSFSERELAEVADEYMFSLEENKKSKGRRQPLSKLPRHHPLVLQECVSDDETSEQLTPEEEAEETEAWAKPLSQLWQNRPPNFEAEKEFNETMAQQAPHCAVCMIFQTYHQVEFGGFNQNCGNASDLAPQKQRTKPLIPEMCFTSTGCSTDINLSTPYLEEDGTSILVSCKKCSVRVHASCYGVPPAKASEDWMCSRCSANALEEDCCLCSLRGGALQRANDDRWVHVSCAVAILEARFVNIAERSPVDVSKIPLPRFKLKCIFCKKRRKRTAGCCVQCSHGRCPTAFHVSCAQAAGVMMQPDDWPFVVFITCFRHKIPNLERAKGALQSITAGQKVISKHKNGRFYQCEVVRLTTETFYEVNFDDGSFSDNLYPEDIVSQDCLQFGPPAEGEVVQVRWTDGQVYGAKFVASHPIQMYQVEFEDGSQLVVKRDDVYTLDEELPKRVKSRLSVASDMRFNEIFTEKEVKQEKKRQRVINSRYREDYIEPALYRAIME
Numbers stand for hits; i = inactive; ? = inconclusive; nt = no result given; [ ] = dose if it differs, or a comment. This is a sample that favours compounds with a hit; in the whole collection about 12% have one here. Calls follow the shape of the dose curve; as a rule, active = well fitted curve in the direction sought with a large enough effect; inconclusive = small, poorly fitted or top-dose-only effect, or another doubt; inactive = no such curve, though single readings can be large; an effect the other way counts as inactive or inconclusive.

SMILES | G9a block | HP1b binding inh | Sfp PPTase inh | BAZ2B inh | JMJD2A Tudor inh
COc1cc(C)cc(C(=O)O)c1C1=C(O)c2cccc(O)c2C(=O)C1=O | ? | i | i | 56µM | 79µM
CC(=O)NC1=NN(C(C)=O)C(c2ccc(C)cc2)S1 (centres undefined) | i | i | i | i | i
O=C(c1coc(=O)c(Br)c1)N1CCOCC1 | ? | ? | i | 50µM | ?
CCC(=O)NCCN1CCN(C(=O)CC)CC1 | i | i | i | i | i
CC(=O)Oc1ccc(OC(C)=O)c(SCCCCCN2CCOCC2)c1 | i[0.501 µM] | ? | 79µM | i | i
CN(Cc1ccco1)C(=O)CN1C(=O)NC(c2ccccc2)(c2ccccc2)C1=O | ? | i | nt | ? | i
CCOC(=O)CNS(=O)(=O)c1cc(-c2nn(C)c(=O)c3ccccc23)ccc1C | ? | i | i | 56µM | ?
O=C(Cc1ccc(Cl)cc1)NNC(=S)NC(=O)c1cccs1 | 35µM | i | i | i | i
COc1ccc(-c2csc3ncnc(N4CCN(c5ccccc5O)CC4)c23)cc1 | nt | i | i | i | i
COc1ccc(Cl)cc1Nc1nc(-c2sc(NC(=O)c3ccco3)nc2C)cs1 | ? | i | ? | ? | ?
Cc1ccc(-c2nn(-c3ccccc3)cc2/C=C2\SC(=S)N(CC(=O)O)C2=O)cc1 | 35µM | i | 50µM | 22µM | 40µM
Brc1cccc(CN2CCN(c3ncccn3)CC2)c1 | 10µM | ? | i | ? | 20µM
N#CC(C#N)=C1C=CC=CN1/C(=C\c1ccco1)C(=O)c1ccc(Cl)cc1 | ? | i | 14µM | ? | ?
Cc1nn(CCO)c2c1C(=O)CCC2 | i | i | i | i | i
CCC1(c2ccccc2)SCC(c2ccccc2)=NC1=O (centres undefined) | nt | i | nt | nt | i
CCCNC(=O)c1cc(-c2ccccc2)c(N2CCCCC2)s1 | i | i | i | i | i
CC(=O)N1CCCC1C(=O)O (centres undefined) | i[2.33 µM] | i | i | nt | i
CN(CCOc1ccccc1)CC(=O)Nc1cccc(Br)c1 | 11µM | i | i | ? | 1.6µM
O=C(Cc1cccs1)NNC(=S)NC(=O)c1ccco1 | 11µM | i | i | i | i
CCc1nc(N2CCN(Cc3ccc4c(c3)OCO4)CC2)c2oc3ccccc3c2n1 | ? | ? | 35µM | 71µM | ?
COc1cc(CC(=O)OCC(=O)NCc2ccc(C)cc2)cc(OC)c1OC | i[12.7 µM] | i | nt | i | i
O=[N+]([O-])c1ccc(N=Nc2c(Cl)cc(O)cc2Cl)cc1 | 10µM | 13µM | i | 8.9µM | 11µM
CCn1c(=O)c2c3c(sc2n2c(=S)[nH]nc12)CCC3 | 3.2µM | i | i | i | 7.9µM
CC(C)[C@@H]1NC(=O)c2cc([N+](=O)[O-])cc(I)c2NCCCC[C@@H](C(=O)NC(CC(=O)O)C(N)=O)NC(=O)[C@H](CO)NC1=O (some centres undefined) | 45µM | nt | i | 50µM | nt
O=C(/C=C/c1ccncc1)c1cc(Cl)ccc1O | 22µM | ? | i | 45µM | 35µM
SMILES | G9a block | HP1b binding inh | Sfp PPTase inh | BAZ2B inh | JMJD2A Tudor inh
O=C(NCCCn1ccnc1)C(=O)NCC(c1cccnc1)N1CCN(c2ccc(F)cc2)CC1 (centres undefined) | 50.1µM | i | i | 50.1µM | i
Cc1[nH]n(-c2cccc(Cl)c2)c(=O)c1C=NCc1ccco1 | i | i | i | ? | i
CCOc1cc(C(=O)Nc2ccc(N3CCOCC3)cc2)cc(Br)c1OC | ? | i | i | i | i
Cc1cccc(C)c1NC(=O)CN1C(=O)N(C)Cc2ccccc21 | i | i | i | i | i
O=S(=O)(NC(CO)Cc1ccccc1)c1cc(Cl)ccc1F (centres undefined) | nt | i | nt | nt | i
CCC(C)NC(=O)C1CCN(S(=O)(=O)c2ccc3c(c2)CCCN3C(C)=O)CC1 (centres undefined) | i | i | nt | i | i
COc1ccc(N2CC(NC(=O)c3ccc(S(=O)(=O)N4CCCC4)cc3)CC2=O)cc1 (centres undefined) | i | i | nt | i | i
O=c1c(-c2ccc([N+](=O)[O-])cc2)coc2c(O)c(O)ccc12 | 8.9µM | i | i | 40µM | i
COc1cccc(CNCCc2c[nH]c3ccccc23)c1OCc1ccccc1 | i | i | ? | ? | ?
CCCCSc1ncnc2[nH]ncc12 | nt | i | i | i | i
Cc1ccc(NC(=S)NNC(=S)Nc2ccc(C)cc2C)cc1 | i | ? | 13µM | i | ?
O=C1C=C(Nc2ccccc2)C(=O)c2ccccc21 | 14.1µM | ? | i | 7.94µM | ?
CN(c1cccc(NC(=O)Nc2cccc(Cl)c2)c1)S(C)(=O)=O | i | i | i | i | i
CC(C)N1CCN(C(=O)c2cccc(Cl)c2)CC1 | 25µM | ? | i | ? | 14µM
CC(C)(C)c1nc(SCC(=O)c2ccccc2)c2ccccc2n1 | i | i | ? | i | i
COc1ccc(/C=N/NC(=O)c2ccccc2)cc1CN1CCN(c2ccc(F)cc2)CC1 | i[12.7 µM] | i | i | i | i
COC(=O)CNC(=O)/C=C/c1cc(Br)ccc1OC | i | i | i | i | i
O=C(O)c1ccc(-c2ccccc2)[nH]1 | i | i | i | i | i
CCN1C(=O)S/C(=C/c2ccc(Sc3nc4ccccc4[nH]3)o2)C1=O | 11µM | i | i | i | i
Cc1ccccc1-n1c([C@@H]2C[C@H]2c2ccccc2)n[nH]c1=S | nt | i | i | i | 45µM
CNC(=O)COc1ccc2oc3c(c2c1)CCCC3 | i | i | i | i | i
CCCCc1ccc(C2C(C#N)=C(N)SC(N)=C2C#N)s1 | ? | nt | 56.2µM | 50.1µM | nt
C/C(=N\Nc1nccnc1Cl)c1ccc(F)cc1 | i[0.501 µM] | i | 22µM | i | i
O=C(CSc1cccc(C(F)(F)F)c1)NC(=O)NCc1ccco1 | i | i | i | 50.1µM | 79.4µM
Fc1ccc2c(c1)C1OCCCC1C(c1ccccc1)N2 (centres undefined) | ? | ? | i | ? | ?
CCOc1ccc(S(=O)(=O)NCCC(=O)OCC(=O)c2ccc(NC(C)=O)cc2)cc1 | i[0.501 µM] | i | nt | i | i
COC(=O)c1ccccc1NC(=O)CSc1nc(N)cc(=O)[nH]1 | 50µM | ? | i | 56µM | ?
C/C(=N\N(c1ccccc1)c1ccccc1)c1ccc(O)cc1 | 79.4µM | ? | i | 50.1µM | 39.8µM
COc1ccc(/C=C/C(=O)N2CCN(S(=O)(=O)c3ccccc3)CC2)cc1OC | i | i | i | i | i
Cc1nc(NC(=O)c2ccccc2)sc1-c1csc(N)n1 | 8.91µM | i | i | ? | ?

Assay outcomes from PubChem BioAssay.
